Measured values as given in PubChem BioAssay AID652104 (National Center for Advancing Translational Sciences (NCATS), 2013).
The campaign covered roughly 410,000 compounds. About 7,200 (1.8%) were called active. Another 7% or so got no clear call; they are omitted. What follows is part of a selection rich in actives, with near analogues and random picks from the rest. Values without a mark were called inactive. The call rests on the fitted dose curve; in most records, active means well fitted activation curve with a large enough effect; inconclusive means small, poorly fitted or top-dose-only effect, or another doubt; inactive means no such curve, though single readings can be large or run the other way.

Test: qHTS of TDP-43 Inhibitors; further: nearly all actives have a fitted effect of over 50% in size; on growth rescue (activation): % of control where 0% means no effect
Conditions: TDP-43 expressing yeast growth rescue, BacTiter-Glo, 24 h; series mostly up to 46.1 µM; growth rescue (activation): at the top concentration
Summary of the method: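 Yeast cells expressing TDP-43 under galactose induction are exposed to compounds for 24 hr at 30 deg C. BacTiter-Glo luminescence measures growth, so protective compounds score as activators.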
Potency means the concentration at half of the fitted maximal effect.

Row | SMILES | growth rescue (activation) | Potency
1 | O=C(CN1C(=O)COc2ccc(S(=O)(=O)N3CCCCCC3)cc21)N1CCN(c2cccc(C(F)(F)F)c2)CC1 | -15.3% | 
2 | Cc1cccc(CC(=O)Nc2cccc(-c3cn4cccnc4n3)c2)c1 | 1.61% | 
3 | Cc1nnc(SCc2cccc(Cl)c2)n(N)c1=O | -2.32% | 
4 | Cc1ccc(/C=N/NC(=O)Cn2ccc(C(F)(F)F)n2)o1 | -13.1% | 
5 | CC(C)Cn1c(-c2ccc(S(=O)(=O)N3CCOCC3)cc2)csc1=Nc1cc(Cl)ccc1Cl | 11.8% | 
6 | Cc1cccc(C(CC(=O)NCC2(c3ccccc3)CCCC2)c2ccccc2)c1O (centres undefined) | 1.56% | 
7 | CCOC(=O)c1ccc(NC(=O)c2c(NCc3cccc(OC)c3)sc3c2CCC3)cc1 | 8.24% | 
8 | CCOc1ccccc1C(=O)NC1(C(F)(F)F)NC(=O)N(CCc2ccc(OC)c(OC)c2)C1=O (centres undefined) | 13.2% | 
9 | O=C(c1ccco1)N1CCN=C1SCc1cccc(Cl)c1 | 4.84% | 
10 | CCOc1ccc(NC(=O)CSc2nncn2C)cc1 | -8.46% | 
11 | O=C(/C=C/c1cn(CC(O)CN2CCc3ccccc32)c2ccccc12)c1ccc(Br)cc1 (centres undefined) | -30.3% | 
12 | Cc1cccc(NC(=O)Cn2nc(-c3ccc(Cl)cc3)c3ccccc3c2=O)c1 | 21.9% | 
13 | CCc1ccc(S(=O)(=O)c2nnn3c2nc(NCc2ccccc2OC)c2cc(Cl)ccc23)cc1 | 1.16% | 
14 | COc1ccc(/C=C/c2nc(C#N)c(NCc3ccc(F)cc3)o2)cc1OC | 3.83% | 
15 | Cn1c(=O)c2c(nc(SCC(=O)Nc3ccc(F)cc3)n2Cc2ccc(Cl)cc2)n(C)c1=O | 12.5% | 
16 | COc1ccc([N+](=O)[O-])cc1NC(=O)COC(=O)/C=C/c1ccco1 | 9.61% | 
17 | Oc1ccc(-c2[nH]ncc2-c2nc3ccccc3s2)c(O)c1 | 18.5% | 
18 | CCCCS(=O)(=O)c1oc(-c2cccs2)nc1S(=O)(=O)c1ccccc1 | 9.11% | 
19 | CCNc1nc(-c2cc3ccccc3o2)cs1 |  | 14.1 µM (active)
20 | Cc1cc([N+](=O)[O-])c(NC2CCCCC2)c([N+](=O)[O-])c1 |  | 35.5 µM (active)
21 | COc1ccc(CNC(=O)CSc2nc3ccccc3nc2Cc2ccccc2)cc1 | 8.1% | 
22 | Cc1ccc(-c2nc(CS(=O)(=O)CC(=O)NCc3ccccc3Cl)c(C)o2)cc1 | 14.5% | 
23 | CCCOc1ccccc1C1CC(=O)Nc2cc3c(cc21)OCO3 (centres undefined) |  | 20 µM (active)
24 | O=C(Nc1ccc2nc(SCC(=O)N3CCc4ccccc43)sc2c1)c1ccccc1F | -12.6% | 
25 | CCCc1ccc(OCC(=O)NNC(=S)NC(=O)c2ccco2)cc1 |  | 3.98 µM (active)

Row | SMILES | growth rescue (activation) | Potency
26 | CSCc1cc(N2CCOCC2)nc(SCc2ccc(Cl)cc2Cl)n1 |  | 22.4 µM (active)
27 | Cc1ccc(C(=O)Nc2c(C(=O)NC(C)(C)C)oc3ccccc23)cc1 | 14.8% | 
28 | CCOC(=O)c1cc(-c2ccc(OC)c(S(=O)(=O)Nc3ccc(OC)cc3OC)c2)on1 | 14.4% | 
29 | CCOc1ccc(-c2ccc(SCC(=O)N3CCOCC3)nn2)cc1 | -8.68% | 
30 | CCOc1ccc(NC(=O)C2CCN(S(=O)(=O)c3cc(-c4noc(C)n4)ccc3C)CC2)cc1 | -15% | 
31 | COc1ccc(Cl)cc1NC(=O)c1cccc(N2C(=O)C3CC=CCC3C2=O)c1 (centres undefined) |  | 11.2 µM (active)
32 | O=C1C2C3C=CC(C3)C2C(=O)N1c1ncc([N+](=O)[O-])s1 (centres undefined) |  | 14.1 µM (active)
33 | COc1cc(F)ccc1-c1cc(C(=O)NCC2CCCCC2)[nH]n1 |  | 25.1 µM (active)
34 | CCc1ccc(NC(=O)c2cc(S(=O)(=O)NC3CCCCCC3)ccc2F)cc1 | 19.2% | 
35 | Cc1nc(C)c(-c2csc(NCCc3ccccc3)n2)s1 |  | 15.8 µM (active)
36 | Cc1ccccc1C(=O)O | 27.8% | 
37 | CNc1ccc(-c2nc(-c3ccccc3C)no2)cc1[N+](=O)[O-] | 2.62% | 
38 | CCCn1nc(C(=O)OCc2nc(N)nc(Nc3ccccc3C)n2)c2ccccc2c1=O | 9.98% | 
39 | Cc1c(NC(=O)c2cc(=O)c3ccccc3o2)c(=O)n(-c2ccccc2)n1C | 22.7% | 
40 | O=C(OCc1ccc(-c2ccccc2)cc1)c1cccc(O)c1 | -90.7% | 
41 | Cc1ccc2c(c1)N(C(=O)CCC(=O)N1CCc3ccccc3C1)CCO2 | 15.3% | 
42 | COc1ccc([C@H]2CC(=O)C=C(/C=C/c3ccc(Cl)cc3)C2)cc1 | 19.9% | 
43 | O=C(c1ccc(CN2CCOCC2)cc1)N1CCN(c2ccccc2F)CC1 | 3.14% | 
44 | CC(=O)OCC1(O)CC23CCC4c5ccoc5CCC4(C)C2CCC1C3 (centres undefined) |  | 17.8 µM (active)
45 | Cc1cc(=O)n(CC(=O)Nc2cccc([N+](=O)[O-])c2)c(-n2nc(C)cc2C)n1 | 28.7% | 
46 | CCc1cccc(-n2nnc(-c3nsc(NC(=O)c4ccc(C)cc4)n3)c2C)c1 | 18.4% | 
47 | Cc1cccc(N2CCN(S(=O)(=O)c3ccc4[nH]c5c(c4c3)CCCCC5)CC2)c1C | -17.8% | 
48 | COc1ccc(C2CC(=O)Nc3c2c(=O)nc2c(C)cccn32)cc1OC (centres undefined) | 25.6% [at 9.22 µM] | 
49 | CC(=O)Nc1ccc2nc(SCCOc3cc(C)cc(C)c3)sc2c1 | -5.36% | 
50 | Cc1cccc(NC(=O)c2nc(S(=O)(=O)Cc3ccccc3)ncc2Cl)c1 |  | 7.08 µM (active)

Row | SMILES | growth rescue (activation) | Potency
51 | COCc1nc2ccccc2n1Cc1ccccc1Br |  | 20 µM (active)
52 | CCOC(=O)c1c(NC(=O)COc2cc(C)ccc2C(C)C)sc(C)c1C | 8.05% | 
53 | CC(=O)N1CCCc2cc(S(=O)(=O)N3CCC(C(=O)NC4CCCCC4)CC3)ccc21 | 19.1% | 
54 | COc1ccc(C(=O)c2oc3ccccc3c2NC(=O)COc2cccc(C)c2)cc1 | 9.29% [at 9.22 µM] | 
55 | COc1ccc2c(c1)c1ncn(Cc3ccccn3)c(=O)c1n2C | -11.4% | 
56 | Cc1ccc(S(=O)(=O)N2CCc3cc(C(=O)Nc4ccc(Cl)cc4C)ccc32)cc1 | 12.7% | 
57 | CC(=O)Nc1cc(-c2ccccc2F)cn2c(-c3cccc(C(F)(F)F)c3)cnc12 |  | 31.6 µM (active)
58 | COc1ccc(Br)cc1CNC(=O)c1cc(=O)[nH]c2ccc(S(=O)(=O)N3CCCC3)cc12 | 18.9% | 
59 | CC(=O)N1c2ccccc2CC1C(=O)N1CCN(c2ccc(F)cc2)CC1 (centres undefined) |  | inactive
60 | COc1ccc(Cl)cc1NC(=O)COC(=O)C(CC(C)C)N1C(=O)C2CC=CCC2C1=O (centres undefined) | 4.31% | 
61 | Cc1nn(-c2ccc(N3CCCCC3)nn2)c(C)c1CCC(=O)NCc1ccccc1F | -10.4% | 
62 | Cc1nn(C)c2c1c(C(F)(F)F)cc(=O)n2C(C)C(=O)NCc1ccc(Cl)cc1 (centres undefined) | 2.64% | 
63 | Cc1ccc(-n2c(SCC(=O)Nc3cccc(F)c3)nc3c(oc4ccccc43)c2=O)cc1C | 6.78% | 
64 | Cc1ccc2nc(-c3ccc(O)cc3)c(Nc3ccc4c(c3)OCO4)n2c1 | 21.7% | 
65 | O=C1NC(c2cc3c(cc2Cl)OCO3)Oc2ccccc21 (centres undefined) |  | 22.4 µM (active)
66 | COC(=O)c1ccc(NC(=O)C23CC4CC(C2)CC(n2cnc(Cl)n2)(C4)C3)cc1 |  | 25.1 µM (active)
67 | Oc1ccc(-c2nncn2-c2ccccc2)cc1 | 7.88% | 
68 | Cc1ccccc1NC(=O)c1c(NC(=O)c2ccccc2F)sc2c1CCC(C)C2 (centres undefined) | 18.8% | 
69 | O=C(c1cccc(Cl)c1)N1CCN(CCc2ccncc2)CC1 | -9.8% | 
70 | COc1ccc(-c2cc(-c3nc(-c4cc(OC)c(OC)c(OC)c4)no3)[nH]n2)c(OC)c1 | 11.5% | 
71 | CC(C)(C)c1ccc(S(=O)(=O)N2CCN(C(=O)c3cc(-c4ccc(Br)cc4)n[nH]3)CC2)cc1 | 10.9% | 
72 | COc1ccc(NC(=O)c2ccc3nc(CCc4ccccc4)oc3c2)c(OC)c1 | -6.5% | 
73 | CC(Nc1ccc(-c2nc(-c3ccco3)no2)cc1[N+](=O)[O-])c1ccccc1 (centres undefined) | -6.77% | 
74 | CCOc1ccc(CNC(=O)C2CCN(c3nnc(-n4cccc4CNc4ccc(C)cc4)s3)CC2)cc1OC | 9.74% | 
75 | O=C(CSc1n[nH]c(-c2ccccc2)n1)N1CCCCC1 | 18.7% | 

Row | SMILES | growth rescue (activation) | Potency
76 | CCC(C)NC(=O)CN(C1CCCCC1)S(C)(=O)=O (centres undefined) | -30.4% | 
77 | CC1CCCCN1CC(=O)N1CCCc2c1c(=O)oc1ccc(OCc3ccccc3)cc21 (centres undefined) | -26.7% | 
78 | CCc1ccc(Nc2nn3c(=O)c4cc5c(cc4nc3s2)OCO5)cc1 | 6.61% | 
79 | COc1ccccc1CCC(=O)NNC(=O)c1ccncc1 | -23.5% | 
80 | O=c1[nH]c2cc(Br)ccc2n2cccc12 |  | 10 µM (active)
81 | Cc1cccc(OCC(=O)N(Cc2ccc(C(C)C)cc2)Cc2ccco2)c1C | -2.83% | 
82 | CC(Sc1oc(-c2ccco2)nc1S(=O)(=O)c1ccc(Br)cc1)c1ccccc1 (centres undefined) | -9.35% | 
83 | O=C(Nc1cccc(C(=O)O)c1)/C(=C\c1ccccc1)NC(=O)c1ccc(Br)o1 | -9.24% | 
84 | CCCSc1ncc(Cl)c(C(=O)Nc2sc3c(c2C(=O)NCCOC)CCCC3)n1 | 24.9% | 
85 | CCOC(=O)N1CCc2c(sc3c2C(=O)NC(c2ccccc2F)N3)C1 (centres undefined) | 15.8% | 
86 | Cc1ccc2nc(CN3CCN(S(=O)(=O)c4ccc(C)c(C)c4)CC3)oc2c1 | 24.1% | 
87 | CC(Cc1cccs1)N(Cc1ccc(Cl)cc1)C(=O)c1ccncc1 (centres undefined) |  | 35.5 µM (active)
88 | COc1ccc(Cl)cc1C(=O)OCC(=O)NCc1cccs1 | -0.926% | 
89 | Cc1cc(OCc2ccc(C(=O)Nc3ccc(C(=O)O)cc3)o2)ccc1Cl | -9.15% | 
90 | CCOC(=O)c1cccc(NS(=O)(=O)c2cc(-c3cnc(C)o3)ccc2OC)c1 | 22.8% | 
91 | Cc1cc(Nc2ccc(C)c(C)c2)n2ncnc2n1 | 14.1% | 
92 | O=C(CSc1ccccc1)Nc1cccc(S(=O)(=O)N2CCOCC2)c1 | 10.9% | 
93 | CC(C)(C)NC(=O)NC(=O)COC(=O)Cc1ccc(Cl)cc1Cl |  | 35.5 µM (active)
94 | Cc1cccc(CCNC(=O)c2ccc3c(c2)nc2n3CCC(C)C2)c1 (centres undefined) | 5.91% | 
95 | Cc1cccc(NC(=O)c2cc3c(C)nn(-c4ccccc4)c3s2)c1 |  | 35.5 µM (active)
96 | COc1ccc(C(=O)NC2CCCc3c2cnn3-c2cccc(C)c2C)c(OC)n1 (centres undefined) |  | 15.8 µM (active)
97 | COc1ccc(-c2cc(C(F)(F)F)n3nc(-c4ccccc4)cc3n2)cc1OC | 0% | 
98 | COc1ccc(C2CC(=O)NC(=O)C2)cc1 | -20.9% | 
99 | CCOc1ccc(N(CC)S(=O)(=O)N2CCCC(C(=O)NCc3ccc(Cl)cc3)C2)cc1 (centres undefined) | -15.1% | 
